# Results as given in PubChem BioAssay (EPA / NIEHS).
# Calls of active or inactive are those of the source. How the source made its calls: active means hit-call score of the fitted dose curve at least 0.9, where 1 is the maximum; inactive means score below 0.9.
# How the values were obtained:
# [1] = ATG_ISRE_CIS: Attagene CIS-FACTORIAL HepG2 Assay for human Interferon Regulatory Factor 1 (IRF1) binding to an Interferon-Stimulated Response Element (ISRE) (AID 2282948); conditions: HepG2 ISRE cis-reporter (Attagene), mRNA transcription readout; actives raise or lower the signal
# In short: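 Quantitation relies on labelled RT-PCR fragments separated by capillary electrophoresis. Human HepG2 cells bearing cis-promoter reporter constructs were treated 24 h; DMSO served as baseline for bidirectional fitting.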
# [2] = ATG_M_32_CIS: Attagene CIS-FACTORIAL HepG2 Assay for M32 Transcription Factor (Internal Marker) (AID 2282949); conditions: HepG2 Attagene cis-factorial M32 reporter, mRNA; actives raise or lower the signal;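 further: background control marker of the multiplexed CIS panel rather than a real target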
# In short: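 Fluorescent capillary electrophoresis peaks of HpaI-digested, FAM-labelled RT-PCR reporter products give the signal. Source: transiently transfected human liver HepG2 cells, 24 h after chemical dosing; bidirectional fitting against DMSO.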
# [3] = ATG_M_06_CIS: Attagene CIS-FACTORIAL HepG2 Assay for M06 Transcription Factor (Internal Marker) (AID 2282950); conditions: HepG2 Attagene CIS-FACTORIAL M06 internal marker reporter; actives raise or lower the signal
# In short: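 One of many multiplexed endpoints: HepG2 reporter mRNA after 24 h dosing, detected by RT-PCR and capillary electrophoresis fluorescence; gain or loss of signal analysed against DMSO.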
# [4] = biological target: Hypoxia-inducible factor 1-alpha (Homo sapiens) (UniProt Q16665); assay: ATG_HIF1a_CIS: Attagene CIS-FACTORIAL HepG2 Assay for human Hypoxia Inducible Factor 1 (HIF1A) (AID 2282951); conditions: HepG2 Attagene cis-factorial HIF1a reporter transcription; actives raise or lower the signal
# In short: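 Dosed 24 h, transfected HepG2 cells yielded total RNA whose reporter transcripts were RT-PCR-amplified and sized by capillary electrophoresis using fluorescent labelling; DMSO defined baseline, with gain and loss of signal both fitted.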
# [5] = biological target: Hepatocyte nuclear factor 6 (Homo sapiens) (UniProt Q9UBC0); assay: ATG_HNF6_CIS: Attagene CIS-FACTORIAL HepG2 Assay for human Hepatocyte Nuclear Factor 6 (HNF6) (AID 2282952); conditions: HepG2 Attagene cis-factorial HNF6 reporter transcription; actives raise or lower the signal
# In short: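 HepG2 cells transiently transfected with cis-element-driven multiplexed reporter units measuring endogenous transcription factor activity. After 24 h exposure, reporter mRNA quantified by RT-PCR, FAM-labelled fragments and capillary electrophoresis; bidirectional fitting versus DMSO.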
# [6] = biological target: Heat shock factor protein 1 (Homo sapiens) (UniProt Q00613); assay: ATG_HSE_CIS: Attagene CIS-FACTORIAL HepG2 Assay for human Heat Shock Transcription Factor 1 (HSE) (AID 2282953); conditions: HepG2 HSE cis-reporter, Attagene RNA transcription; actives raise or lower the signal
# In short: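 Using HepG2 with transfected cis-driven reporter constructs, compound effects on endogenous factor activity are scored as reporter mRNA change at 24 h. Detection: RT-PCR, HpaI digestion, capillary electrophoresis; bidirectional fitting to DMSO.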
# [7] = ATG_MRE_CIS: Attagene CIS-FACTORIAL HepG2 Assay for human Metal Responsive Element (MRE) (AID 2282954); conditions: HepG2 MRE cis-reporter transcription, Attagene multiplex; actives raise or lower the signal
# In short: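 Transient MRTU transfection of HepG2 (FuGene 6); 24 h dosing; total RNA → oligo(dT) RT, PCR, 6-FAM primer extension, HpaI cut, CE. Bidirectional fit vs DMSO.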
# [8] = ATG_PBREM_CIS: Attagene CIS-FACTORIAL HepG2 Assay for human Phenobarbital-responsive Enhancer Module (PBREM) (AID 2282955); conditions: HepG2 PBREM cis-reporter, Attagene multiplexed transcription; actives raise or lower the signal
# In short: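 Transfected liver-derived HepG2 cells exposed 24 h; PBREM reporter transcript quantified via RT-PCR and capillary electrophoresis, with activity in either direction referenced to DMSO.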
# [9] = biological target: Paired box protein Pax-6 (Homo sapiens) (UniProt P26367); assay: ATG_Pax6_CIS: Attagene CIS-FACTORIAL HepG2 Assay for human Paired Box 6 (PAX6) (AID 2282956); conditions: HepG2 CIS-FACTORIAL PAX6 reporter transcription, RNA readout; actives raise or lower the signal
# In short: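 After twenty-four hours of chemical exposure, transfected HepG2 cells are harvested for RNA. Cis-promoter reporter transcripts are amplified, fluorescently labelled and sized by capillary electrophoresis, with gain and loss of signal scored against DMSO.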
# [10] = ATG_PXRE_CIS: Attagene CIS-FACTORIAL HepG2 Assay for human Pregnane X Receptor Element (PXRE) (AID 2282957); conditions: HepG2 Attagene CIS-FACTORIAL PXRE reporter, mRNA; actives raise or lower the signal
# In short: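 HepG2 cells transiently transfected with cis-element-driven multiplexed reporter units; after 24 h chemical exposure, reporter mRNA measured by RT-PCR, 6-FAM labelling, HpaI digestion and capillary electrophoresis. Bidirectional fitting relative to DMSO.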
# [11] = ATG_PPRE_CIS: Attagene CIS-FACTORIAL HepG2 Assay for human Peroxisome Proliferator-activated Response Element (PPRE) (AID 2282958); conditions: HepG2 PPRE cis-element reporter, Attagene transcription factor profiling; actives raise or lower the signal
# In short: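 Measured endpoint: PPRE-controlled reporter mRNA, detected by RT-PCR and capillary electrophoresis fluorescence, from transiently transfected HepG2 cells 24 h after dosing. Curves fitted in both directions using DMSO baseline.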
# [12] = ATG_RORE_CIS: Attagene CIS-FACTORIAL HepG2 Assay for human RAR-related Orphan Receptor Element (RORE) (AID 2282959); conditions: HepG2 Attagene cis-factorial RORE reporter, mRNA; actives raise or lower the signal
# In short: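 Transiently transfected HepG2 reporter cells were treated 24 h. Reporter transcripts were detected by RT-PCR and capillary electrophoresis, with bidirectional fitting against DMSO.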
# [13] = ATG_Sox_CIS: Attagene CIS-FACTORIAL HepG2 Assay for human SRY-box transcription factor (SOX) (AID 2282960); conditions: HepG2 Attagene cis-factorial SOX reporter, mRNA; actives raise or lower the signal
# In short: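 Gain- or loss-of-signal endpoint, fitted bidirectionally with DMSO as negative control. Based on reporter mRNA from transfected HepG2 cells harvested 24 h post-treatment and quantified via RT-PCR and capillary electrophoresis.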
# [14] = biological target: Transcription factor Sp1 (Homo sapiens) (UniProt P08047); assay: ATG_Sp1_CIS: Attagene CIS-FACTORIAL HepG2 Assay for human Specificity Protein 1 (Sp1) (AID 2282961); conditions: HepG2 Sp1 cis-reporter transcription, actives raise or lower the signal
# In short: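 Endpoint reflects endogenous Sp1 transcriptional activity, not an exogenous fusion protein: HepG2 cells with transfected cis-regulated reporters, 24 h dosing, RT-PCR/capillary electrophoresis mRNA read-out, DMSO-normalised bidirectional fit.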
# [15] = ATG_SREBP_CIS: Attagene CIS-FACTORIAL HepG2 Assay for human Sterol Regulatory Element Binding (SREBP) (AID 2282962); conditions: HepG2 Attagene cis-factorial SREBP reporter, mRNA; actives raise or lower the signal
# In short: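 Twenty-four hours after chemical dosing of transfected HepG2 cultures, reporter RNA was converted to cDNA, amplified, end-labelled with 6-FAM and resolved by capillary electrophoresis. Responses were fitted relative to DMSO.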
# [16] = biological target: Signal transducer and activator of transcription 3 (Homo sapiens) (UniProt P40763); assay: ATG_STAT3_CIS: Attagene CIS-FACTORIAL HepG2 Assay for human Signal Transducer and Activator of Transcription 3 (STAT3) (AID 2282963); conditions: HepG2, Attagene cis-factorial STAT3 reporter transcription; actives raise or lower the signal
# In short: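 Endogenous STAT3-responsive cis-element activity was read in transiently transfected HepG2 cells after 24 h treatment. Reporter transcripts were quantified via RT-PCR and capillary electrophoresis, with DMSO as negative control and bidirectional curve fitting.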
# [17] = ATG_TA_CIS: Attagene CIS-FACTORIAL HepG2 Assay for human TA Basal Promoter (AID 2282964); conditions: HepG2 Attagene CIS-factorial TA basal promoter reporter; actives raise or lower the signal
# In short: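 Transient MRTU transfection of HepG2 preceded 24 h compound exposure. Reporter mRNA levels were then read by RT-PCR with capillary electrophoresis, and this background-control endpoint was fitted bidirectionally to DMSO.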
# [18] = ATG_TCF_b_cat_CIS: Attagene CIS-FACTORIAL HepG2 Assay for human T-Cell-Factor with beta-catenin (TCF/b-cat) (AID 2282965); conditions: HepG2 TCF/beta-catenin cis-reporter transcription, actives raise or lower the signal
# In short: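 Endogenous TCF/LEF activity read as reporter transcript level via RT-PCR and capillary electrophoresis fluorescence in transfected HepG2, 24 h exposure; gain or loss of signal fitted against DMSO controls.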
# [19] = ATG_TAL_CIS: Attagene CIS-FACTORIAL HepG2 Assay for human TAL Basal Promoter (AID 2282966); conditions: HepG2 Attagene cis-factorial TAL promoter reporter; actives raise or lower the signal;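 further: background control endpoint measuring basal TAL promoter reporter mRNA not a specific factor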
# In short: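 HepG2 cells transiently transfected with multiplexed cis-promoter reporter units, dosed 24 h. Reporter mRNA quantified by RT-PCR, 6-FAM labelling, HpaI digestion and capillary electrophoresis; TAL basal promoter serves as background control, fitted bidirectionally versus DMSO.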
# [20] = ATG_TGFb_CIS: Attagene CIS-FACTORIAL HepG2 Assay for human Transforming Growth Factor (TGF) (AID 2282967); conditions: HepG2 Attagene CIS TGFb reporter, mRNA transcription; actives raise or lower the signal
# In short: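 After a 24-hour incubation with compound, transfected HepG2 cells were lysed for RNA; reporter cDNA was amplified, fluorescently end-labeled and separated by CE. DMSO served as baseline for bidirectional fits.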
# Sequence of Heat shock factor protein 1 (Homo sapiens) (Q00613 whole entry, looked up): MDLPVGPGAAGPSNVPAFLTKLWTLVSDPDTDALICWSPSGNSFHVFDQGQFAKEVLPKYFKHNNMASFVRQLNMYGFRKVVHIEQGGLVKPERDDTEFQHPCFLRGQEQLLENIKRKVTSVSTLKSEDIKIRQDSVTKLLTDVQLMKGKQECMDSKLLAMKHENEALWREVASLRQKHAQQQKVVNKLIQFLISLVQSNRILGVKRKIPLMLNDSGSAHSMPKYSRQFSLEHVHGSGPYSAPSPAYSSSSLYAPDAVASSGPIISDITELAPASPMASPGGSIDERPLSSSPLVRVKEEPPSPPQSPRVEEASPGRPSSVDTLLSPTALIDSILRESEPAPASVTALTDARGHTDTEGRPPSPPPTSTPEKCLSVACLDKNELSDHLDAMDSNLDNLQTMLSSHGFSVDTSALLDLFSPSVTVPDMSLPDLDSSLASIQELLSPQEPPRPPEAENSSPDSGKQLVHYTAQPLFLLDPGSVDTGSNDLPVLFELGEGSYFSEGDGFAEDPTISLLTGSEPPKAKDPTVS
# Sequence of Transcription factor Sp1 (Homo sapiens) (P08047 whole entry, looked up, the tested form may be a part): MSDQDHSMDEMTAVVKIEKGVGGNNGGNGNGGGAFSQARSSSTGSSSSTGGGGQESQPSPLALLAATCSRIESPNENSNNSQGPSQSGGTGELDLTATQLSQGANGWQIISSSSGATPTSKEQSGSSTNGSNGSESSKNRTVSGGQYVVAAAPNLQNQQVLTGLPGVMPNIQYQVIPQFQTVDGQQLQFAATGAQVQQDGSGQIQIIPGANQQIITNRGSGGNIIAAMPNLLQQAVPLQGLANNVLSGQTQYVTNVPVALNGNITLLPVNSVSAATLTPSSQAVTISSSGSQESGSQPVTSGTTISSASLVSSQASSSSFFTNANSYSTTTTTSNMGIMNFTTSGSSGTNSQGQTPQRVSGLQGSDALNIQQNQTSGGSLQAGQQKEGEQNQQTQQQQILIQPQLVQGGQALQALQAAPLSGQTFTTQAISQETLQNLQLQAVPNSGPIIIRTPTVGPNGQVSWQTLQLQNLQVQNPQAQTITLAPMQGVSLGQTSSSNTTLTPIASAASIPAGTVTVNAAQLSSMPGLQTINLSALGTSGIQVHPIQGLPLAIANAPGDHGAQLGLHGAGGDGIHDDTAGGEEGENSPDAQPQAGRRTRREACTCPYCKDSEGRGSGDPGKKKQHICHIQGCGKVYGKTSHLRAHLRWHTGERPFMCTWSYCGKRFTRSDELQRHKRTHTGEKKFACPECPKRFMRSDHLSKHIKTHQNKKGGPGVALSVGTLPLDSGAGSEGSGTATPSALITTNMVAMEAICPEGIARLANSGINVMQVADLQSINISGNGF
# Sequence of Paired box protein Pax-6 (Homo sapiens) (P26367 whole entry, looked up): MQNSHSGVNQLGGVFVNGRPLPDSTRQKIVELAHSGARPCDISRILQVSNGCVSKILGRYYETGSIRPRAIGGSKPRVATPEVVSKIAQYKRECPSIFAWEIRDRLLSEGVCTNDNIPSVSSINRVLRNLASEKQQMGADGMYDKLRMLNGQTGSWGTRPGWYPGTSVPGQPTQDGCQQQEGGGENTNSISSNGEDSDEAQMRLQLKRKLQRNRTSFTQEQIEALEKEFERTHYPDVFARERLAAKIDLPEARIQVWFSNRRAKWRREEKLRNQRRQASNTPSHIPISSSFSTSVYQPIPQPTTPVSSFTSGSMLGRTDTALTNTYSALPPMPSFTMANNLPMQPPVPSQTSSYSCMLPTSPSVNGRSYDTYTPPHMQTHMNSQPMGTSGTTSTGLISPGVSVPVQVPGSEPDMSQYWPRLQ
# Sequence of Hepatocyte nuclear factor 6 (Homo sapiens) (Q9UBC0 whole entry, looked up, the tested form may be a part): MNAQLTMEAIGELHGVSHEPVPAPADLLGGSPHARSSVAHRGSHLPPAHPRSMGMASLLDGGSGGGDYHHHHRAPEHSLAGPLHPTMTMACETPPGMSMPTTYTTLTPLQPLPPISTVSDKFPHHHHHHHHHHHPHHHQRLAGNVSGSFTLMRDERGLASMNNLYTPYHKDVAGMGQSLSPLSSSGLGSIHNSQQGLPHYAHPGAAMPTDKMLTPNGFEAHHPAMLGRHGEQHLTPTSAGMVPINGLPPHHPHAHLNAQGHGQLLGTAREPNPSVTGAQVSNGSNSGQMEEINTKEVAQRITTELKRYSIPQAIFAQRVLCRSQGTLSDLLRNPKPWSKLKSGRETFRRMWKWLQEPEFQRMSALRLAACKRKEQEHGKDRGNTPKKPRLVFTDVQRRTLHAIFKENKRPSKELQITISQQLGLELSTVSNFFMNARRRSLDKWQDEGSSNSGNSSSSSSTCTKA
# Sequence of Signal transducer and activator of transcription 3 (Homo sapiens) (P40763 whole entry, looked up): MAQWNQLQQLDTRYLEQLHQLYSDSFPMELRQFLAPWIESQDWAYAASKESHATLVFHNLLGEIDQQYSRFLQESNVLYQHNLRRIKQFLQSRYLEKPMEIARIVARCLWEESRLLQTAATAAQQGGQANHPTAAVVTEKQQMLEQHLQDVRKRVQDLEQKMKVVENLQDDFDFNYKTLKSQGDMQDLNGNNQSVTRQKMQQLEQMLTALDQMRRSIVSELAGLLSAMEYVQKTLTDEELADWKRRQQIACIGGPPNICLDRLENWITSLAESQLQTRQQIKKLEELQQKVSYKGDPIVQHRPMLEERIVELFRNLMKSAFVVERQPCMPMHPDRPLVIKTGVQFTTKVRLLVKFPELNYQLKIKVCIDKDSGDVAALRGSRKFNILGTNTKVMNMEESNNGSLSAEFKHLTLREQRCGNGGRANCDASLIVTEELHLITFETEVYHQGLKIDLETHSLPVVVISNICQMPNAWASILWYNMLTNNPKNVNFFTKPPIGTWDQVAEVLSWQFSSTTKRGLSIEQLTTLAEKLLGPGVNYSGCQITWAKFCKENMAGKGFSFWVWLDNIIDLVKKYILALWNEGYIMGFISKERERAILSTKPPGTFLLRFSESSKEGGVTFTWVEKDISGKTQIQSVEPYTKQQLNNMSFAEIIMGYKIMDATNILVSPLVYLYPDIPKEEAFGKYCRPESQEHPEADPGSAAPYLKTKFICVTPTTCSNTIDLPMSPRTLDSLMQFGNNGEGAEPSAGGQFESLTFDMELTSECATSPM
# Sequence of Hypoxia-inducible factor 1-alpha (Homo sapiens) (Q16665 whole entry, looked up): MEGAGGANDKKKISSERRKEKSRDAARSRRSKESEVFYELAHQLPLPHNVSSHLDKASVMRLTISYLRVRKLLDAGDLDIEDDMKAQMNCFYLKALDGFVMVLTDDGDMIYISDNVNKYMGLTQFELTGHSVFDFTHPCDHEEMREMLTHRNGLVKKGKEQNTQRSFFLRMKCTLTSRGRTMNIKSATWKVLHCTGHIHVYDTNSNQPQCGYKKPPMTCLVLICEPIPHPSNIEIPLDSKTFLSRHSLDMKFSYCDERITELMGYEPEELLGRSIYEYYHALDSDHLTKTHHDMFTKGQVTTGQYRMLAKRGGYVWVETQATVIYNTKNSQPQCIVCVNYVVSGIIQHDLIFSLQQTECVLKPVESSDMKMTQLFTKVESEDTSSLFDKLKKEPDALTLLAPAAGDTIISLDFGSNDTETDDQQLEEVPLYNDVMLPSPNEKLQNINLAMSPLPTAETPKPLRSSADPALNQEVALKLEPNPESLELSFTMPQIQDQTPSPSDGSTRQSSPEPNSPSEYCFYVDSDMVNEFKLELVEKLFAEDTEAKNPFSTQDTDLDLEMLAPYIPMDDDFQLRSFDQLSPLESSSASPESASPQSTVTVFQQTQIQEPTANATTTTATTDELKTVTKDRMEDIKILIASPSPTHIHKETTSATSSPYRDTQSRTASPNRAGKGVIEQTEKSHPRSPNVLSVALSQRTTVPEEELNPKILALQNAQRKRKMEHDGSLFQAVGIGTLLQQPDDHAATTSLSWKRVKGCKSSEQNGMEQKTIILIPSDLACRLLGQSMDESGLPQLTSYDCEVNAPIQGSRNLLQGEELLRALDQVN
smiles,measurement,setting,value
CCO[Si](CCC1CCC2OC2C1)(OCC)OCC (stereo not given),outcome,[1],inactive
same,outcome,[2],inactive
same,outcome,[3],inactive
same,outcome,[4],inactive
same,outcome,[5],inactive
same,outcome,[6],inactive
same,outcome,[7],inactive
same,outcome,[8],inactive
same,outcome,[9],inactive
same,outcome,[10],inactive
same,outcome,[11],inactive
same,outcome,[12],inactive
same,outcome,[13],inactive
same,outcome,[14],inactive
same,outcome,[15],inactive
same,outcome,[16],inactive
same,outcome,[17],inactive
same,outcome,[18],inactive
same,outcome,[19],inactive
same,outcome,[20],inactive
CC1CCC(C(=O)O)CC1 (stereo not given),outcome,[1],inactive
same,outcome,[2],inactive
same,outcome,[3],inactive
same,outcome,[4],inactive
same,outcome,[5],inactive
same,outcome,[6],inactive
same,outcome,[7],inactive
same,outcome,[8],inactive
same,outcome,[9],inactive
same,outcome,[10],inactive
same,outcome,[11],inactive
same,outcome,[12],inactive
same,outcome,[13],inactive
same,outcome,[14],inactive
same,outcome,[15],inactive
same,outcome,[16],inactive
same,outcome,[17],inactive
same,outcome,[18],inactive
same,outcome,[19],inactive
same,outcome,[20],inactive
CC(=O)CC(C)C,outcome,[1],inactive
same,outcome,[2],inactive
same,outcome,[3],inactive
same,outcome,[4],inactive
same,outcome,[5],inactive
same,outcome,[6],inactive
same,outcome,[7],inactive
same,outcome,[8],inactive
same,outcome,[9],inactive
same,outcome,[10],inactive
same,outcome,[11],inactive
same,outcome,[12],inactive
same,outcome,[13],inactive
same,outcome,[14],inactive
same,outcome,[15],inactive
same,outcome,[16],inactive
same,outcome,[17],inactive
same,outcome,[18],inactive
same,outcome,[19],inactive
same,outcome,[20],inactive
Oc1cc2ccccc2cc1O,outcome,[1],inactive
same,outcome,[2],inactive
same,outcome,[3],inactive
same,outcome,[4],inactive
same,outcome,[5],inactive
same,outcome,[6],inactive
same,outcome,[7],inactive
same,outcome,[8],inactive
same,outcome,[9],inactive
same,outcome,[10],inactive
same,AC50,[11],100 µM (active)
same,outcome,[12],inactive
same,outcome,[13],inactive
same,outcome,[14],inactive
same,outcome,[15],inactive
same,outcome,[16],inactive
same,outcome,[17],inactive
same,outcome,[18],inactive
same,outcome,[19],inactive
same,outcome,[20],inactive
Nc1cc(Cl)c(-c2cc(Cl)c(N)cc2Cl)cc1Cl,outcome,[1],inactive
same,outcome,[2],inactive
same,outcome,[3],inactive
same,outcome,[4],inactive
same,outcome,[5],inactive
same,AC50,[6],18.1 µM (active)
same,AC50,[7],13.2 µM (active)
same,outcome,[8],inactive
same,outcome,[9],inactive
same,AC50,[10],2.97 µM (active)
same,outcome,[11],inactive
same,outcome,[12],inactive
same,AC50,[13],10.5 µM (active)
same,AC50,[14],15.9 µM (active)
same,AC50,[15],6.9 µM (active)
same,outcome,[16],inactive
same,outcome,[17],inactive
same,outcome,[18],inactive
same,outcome,[19],inactive
same,outcome,[20],inactive
CCCCCCCCCCCCCC[n+]1ccccc1,outcome,[1],inactive
same,outcome,[2],inactive
same,outcome,[3],inactive
same,outcome,[4],inactive
same,outcome,[5],inactive
same,outcome,[6],inactive
same,outcome,[7],inactive
same,outcome,[8],inactive
same,AC50,[9],11.1 µM (active)
same,AC50,[10],11.1 µM (active)
same,outcome,[11],inactive
same,outcome,[12],inactive
same,outcome,[13],inactive
same,outcome,[14],inactive
same,AC50,[15],2.7 µM (active)
same,outcome,[16],inactive
same,AC50,[17],8.99 µM (active)
same,outcome,[18],inactive
same,outcome,[19],inactive
same,outcome,[20],inactive
